These results are taken from PubChem BioAssay (Tox21).

Assay [1] in a line: qHTS assay to identify small molecule agonists of the vitamin D receptor (VDR) signaling pathway - cell viability counter screen (AID 743224; active means well fitted curve in the direction sought with a large enough effect in the repeat runs; an effect the other way counts as inactive or inconclusive; further: series mostly up to about 63 µM; nearly all actives have a fitted effect of over 50% in size). A digest of the protocol:
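Cells: VDR-bla, 2,000/well, settled 4 h. Treatment: compounds in DMSO, 16 h, 37C/5% CO2. Readout: CellTiter-Glo luminescence after 30 min RT.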
A general note: Quantitative high-throughput screening tests each substance at several concentrations.

A short description of assay [2]: qHTS assay to identify small molecule antagonists of the vitamin D receptor (VDR) signaling pathway - cell viability counter screen (AID 743225; active means well fitted curve in the direction sought with a large enough effect in the repeat runs; an effect the other way counts as inactive or inconclusive; further: nearly all actives have a fitted effect of over 50% in size). A digest of the protocol: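 Same-well multiplex: following 16 h treatment of HEK 293T cells carrying a UAS-driven beta-lactamase reporter with compound and agonist (3 nM final), and a 2 h FRET substrate step, CellTiter-Glo was added and luminescence read after 30 min.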

Assay [3] is described as follows: qHTS assay to identify small molecule agonists of the NFkB signaling pathway - cell viability counter screen (AID 1159515). Further: series mostly up to about 61 µM; nearly all actives have a fitted effect of over 55% in size. Put shortly: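 Cells are seeded (2,000 NFkB-bla ME-180 per well), rested overnight, and dosed with DMSO-dissolved compounds for 5 hr at 37 C. Viability is then read by CellTiter-Glo luminescence after 30 min at room temperature.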
A short description of assay [4]: qHTS assay to identify small molecule agonists of the endoplasmic reticulum stress response signaling pathway (AID 1159516; active means well fitted activation curve with a large enough effect in the signal ratio in the repeat runs, not every such curve was filed as active; the % refers to the signal ratio; further: potency means the concentration at half of the fitted maximal effect). A digest of the protocol:
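Cells are seeded at 1,500 per well and incubated overnight. Compounds in DMSO are added for 5 hr at 37 C, then beta-lactamase FRET substrate for 2 hr at room temperature, and fluorescence at 460 and 530 nm is measured.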

Assay [5] is described as follows: qHTS assay to identify small molecule agonists of the endoplasmic reticulum stress response signaling pathway - cell viability counter screen (AID 1159517).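 Further: HeLa cells carrying an ER stress response element beta-lactamase reporter; series mostly up to about 61 µM; nearly all actives have a fitted effect of over 50% in size.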 A digest of the protocol:
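ESRE-bla HeLa cells (1,500/well) were plated overnight at 37 C and exposed to compounds for 5 hr. After the 2 hr beta-lactamase substrate read, CellTiter-Glo went into the same wells, and luminescence was read after 30 min at room temperature.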

Assay [6] in a line: qHTS assay to identify small molecule antagonists of the retinoid-related orphan receptor gamma (ROR-gamma) signaling pathway - cell viability counter screen (AID 1159520; active means well fitted curve in the direction sought with a large enough effect in the repeat runs; an effect the other way counts as inactive or inconclusive; further: nearly all actives have a fitted effect of over 50% in size). A digest of the protocol:
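Cytotoxicity was read from cellular ATP (CellTiter-Glo luminescence) after 16 hr at 37 C with 1 uM doxycycline induction. The inducer was added 2 hr after compound transfer to Tet-on ROR gamma CHO cells.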

The target in assay [7] is Nuclear receptor ROR-gamma (Homo sapiens) (UniProt P51449). As to the kind of experiment: qHTS assay to identify small molecule antagonists of the retinoid-related orphan receptor gamma (ROR-gamma) signaling pathway (AID 1159521; active means well fitted curve in the direction sought with a large enough effect in the repeat runs; an effect the other way counts as inactive or inconclusive). Put shortly:
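Inducible-expression reporter assay: doxycycline (1 uM final) switched on RORγ in CHO cells bearing a ROR response element-luciferase construct, with test compounds present from 2 h beforehand. Decreased luminescence after 16 h defined antagonist activity.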

A short description of assay [8]: qHTS assay to identify small molecule agonists of the AP-1 signaling pathway - cell viability counter screen (AID 1159525). Further: nearly all actives have a fitted effect of over 55% in size. Put shortly:
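Intracellular ATP by Cell Titer Glo luminescence (30 min, RT) in the same ME-180 AP-1-bla wells after the 5 h compound exposure at 37 °C. Normalised to tetra n-octyl ammonium bromide and DMSO controls.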

Assay [9] is described as follows: qHTS assay to identify small molecule agonists of the AP-1 signaling pathway (AID 1159526).
The target of assay [10] is Retinoic acid receptor RXR-alpha (Homo sapiens) (UniProt P19793). In words: qHTS assay to identify small molecule agonists of the RXR signaling pathway (AID 1159527). Further: nearly all actives have a fitted effect of over 35% in size. Further: potency means the concentration at half of the fitted maximal effect. A digest of the protocol: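 Compounds in DMSO were added to RXR-alpha-UAS-bla HEK 293T cells kept in 2% charcoal-stripped serum, and incubated 16 hr at 37 C with 5% CO2. Reporter signal came from a 2 hr B/G FRET substrate step.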
Chain of Retinoic acid receptor RXR-alpha (Homo sapiens) (P19793 whole entry, looked up): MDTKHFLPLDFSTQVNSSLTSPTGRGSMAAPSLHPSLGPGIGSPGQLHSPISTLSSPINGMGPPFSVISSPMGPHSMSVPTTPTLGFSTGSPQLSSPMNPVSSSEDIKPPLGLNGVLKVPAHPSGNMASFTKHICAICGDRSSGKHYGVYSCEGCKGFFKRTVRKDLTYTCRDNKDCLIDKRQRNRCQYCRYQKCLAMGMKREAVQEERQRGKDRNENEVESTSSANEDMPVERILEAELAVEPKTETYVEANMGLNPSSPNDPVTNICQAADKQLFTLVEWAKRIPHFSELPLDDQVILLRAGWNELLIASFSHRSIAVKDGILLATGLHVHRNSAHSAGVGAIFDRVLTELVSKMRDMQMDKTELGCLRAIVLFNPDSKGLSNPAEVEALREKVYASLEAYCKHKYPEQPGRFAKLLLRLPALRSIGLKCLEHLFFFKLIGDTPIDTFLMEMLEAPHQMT

“And” between values parts separate entries of the source, which are not always exact repeats. Equal entries are not always repeated. Records with an inconclusive call do not appear. The source made the active and inactive calls. Unless noted, the call rests on the fitted dose curve.

For `C=CC(=O)NCOCCCC`, the Potency result in assay [1], in assay [2], in [3], in assay [4], in assay [5] and in assay [6] was “inactive” each time. Also, the Potency result in assay [7] and in assay [8] was “inactive” throughout. Further, the molecule was classed as inactive in assay [9].

Turning to `OC[C@H]1O[C@@H](Oc2ccc(O)cc2)[C@H](O)[C@@H](O)[C@@H]1O`, the Potency entry in assay [1], in [2], in assay [3], in assay [4], in assay [5] and in assay [6] was “inactive” throughout. For the same molecule, the Potency result in assay [7], in assay [8] and in assay [10] was “inactive” in each case. In addition, the molecule was called inactive in [9].

Consider `CCc1cccc(O)c1`, for which the Potency result in assay [1], in assay [2], in assay [3], in assay [4], in assay [5] and in [6] was “inactive” each time. The Potency result in assay [7], in [8] and in [10] was “inactive” in each case. Also, in assay [9], the call was inactive.

For the molecule `CC(=O)Nc1ccc(CC(=O)O)cc1`, the Potency entry in assay [1], in [2], in assay [3], in [4], in assay [5] and in assay [6] was “inactive” in each case. Further, the Potency result in assay [7], in assay [8] and in [10] was “inactive” throughout. Besides, in [9], the call was inactive.

Regarding `CC[N+](CC)(CC(=O)Nc1c(C)cccc1C)Cc1ccccc1`, the Potency result in assay [1], in assay [2], in assay [3], in [4], in assay [5] and in [6] was “inactive” each time. Besides, the Potency result in assay [7], in assay [8] and in assay [10] was “inactive” throughout. In addition, the call in assay [9] was inactive.

Turning to `O=C1O[C@H]([C@H](O)CO)C(O)=C1O`, the Potency result in [1], in assay [2], in assay [3], in assay [4], in assay [5] and in [6] was “inactive” throughout. The Potency entry in [7], in assay [8] and in [10] was “inactive” each time. In [9], the molecule was classed as inactive.

With `Cc1ccncc1`, the Potency result in [1], in [2], in assay [3], in assay [4], in [5] and in [6] was “inactive” throughout. Further, the Potency result in [7], in assay [8] and in [10] was “inactive” each time. Besides, in assay [9], the molecule was classed as inactive.

As for `OC1CCCCC1`, the Potency entry in assay [1], in assay [2], in assay [3], in [4], in [5] and in [6] was “inactive” each time. In addition, the Potency result in assay [7], in assay [8] and in [10] was “inactive” each time. For the same molecule, the molecule was classed as inactive in [9].

Take `CC(C=O)Cc1ccc(C(C)(C)C)cc1` (configuration not stated): the Potency entry in [1], in assay [2], in assay [3], in [4], in assay [5] and in assay [6] was “inactive” throughout. Moreover, the Potency entry in assay [7], in assay [8] and in assay [10] was “inactive” throughout. The call in [9] was inactive.

As for `CC(C)(CO)CO`, the Potency entry in assay [1], in assay [2], in assay [3], in assay [4], in assay [5] and in assay [6] was “inactive” throughout. Further, the Potency entry in assay [7], in [8] and in [10] was “inactive” each time. In addition, the molecule was classed as inactive in assay [9].

Regarding `Cc1cccc(C)c1[N+](=O)[O-]`, the Potency entry in assay [1], in assay [2], in assay [3], in [4], in assay [5] and in assay [6] was “inactive” throughout. The Potency entry in assay [7], in [8] and in assay [10] was “inactive” each time. Also, in [9], the result was inactive.

As to `O=C1OC(=O)c2c(Cl)c(Cl)c(Cl)c(Cl)c21`, the Potency entry in [1], in assay [2], in [3], in assay [4], in assay [5] and in assay [6] was “inactive” in each case. Moreover, the Potency result in assay [7], in [8] and in assay [10] was “inactive” each time. Besides, the outcome in assay [9] was inactive.

`Nc1nc(N)c2nc(-c3ccccc3)c(N)nc2n1`: the Potency result in assay [1], in [3], in [5], in assay [6], in assay [7] and in assay [8] was “inactive” throughout. Also, the Potency in assay [4] was 49 µM (active) and 21.3 µM (active); in assay [10] it was 19 µM (active).

For `C1CCCNCC1`, the Potency result in assay [1], in assay [2], in [3], in assay [4], in [5] and in assay [6] was “inactive” throughout. Moreover, the Potency result in [7], in assay [8] and in assay [10] was “inactive” each time. Besides, the outcome in assay [9] was inactive.

As to `CCCCCCCCC(=O)O`, the Potency result in assay [1], in assay [2], in assay [3], in [4], in assay [5] and in [6] was “inactive” throughout. Besides, the Potency entry in assay [7], in [8] and in assay [10] was “inactive” throughout. Also, the result in [9] was inactive.
